Test results reported in the supplement of paper PMC10849652.
The full data set covers some 7,900 targets. This sample favours those with a hit. About 0.6% of all pairs of compound and target were hits. A number with no mark means an inactive call.

Key:
Experiment in all cases: log2 fold change, soluble protein after heating vs DMSO (PISA); higher = thermal stabilisation; K562 cells, 10 uM, 30 min; active = over 0.2 and 3.5 SD of the protein, either way, in both replicates (recomputed)
[1] = compound: CC1=C(C=C(C=C1)NC(=O)C2=CC(=CC=C2)C(C)(C)C#N)NC3=CC4=C(C=C3)N=CN(C4=O)C
How it was run: (§1)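 Aliquots of K562 cells (2×10^6 cells/mL) treated with 10 μM compound for 30 min were heated for 3 min over 48°C-58°C. After pooling and extraction in PBS with 0.5% NP-40 at 4°C, soluble protein from a 21,000xg, 90 min spin was quantified by TMTpro 16plex LC-MS/MS with channel sums equalised. Thermal stability is expressed against control samples, from duplicates, as a log2 fold change.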

[2] = compound: CC1=C(C=C(C=C1)NC(=O)C2=CC(=CC=C2)N(C)C)NC(=O)C3=CC=C(C=C3)O
How it was run: as §1

[3] = compound: CC1=CC=C(C=C1)SC2=C3C=C(SC3=CN=C2)C(=O)N
How it was run: as §1

[4] = compound: CC1=NC(=CC=C1)C2=C(N=C(N2)C(C)(C)C)C3=CC4=NC=CN=C4C=C3
How it was run: as §1

Nexturastat A = compound: CCCCN(Cc1ccc(C(=O)NO)cc1)C(=O)Nc1ccccc1 [Nexturastat A]
How it was run: as §1

vemurafenib = compound: CCCS(=O)(=O)Nc1ccc(F)c(C(=O)c2c[nH]c3ncc(-c4ccc(Cl)cc4)cc23)c1F [vemurafenib]
How it was run: as §1

[5] = compound: CCCS(=O)(=O)Nc1ccc(F)c(C(=O)c2c[nH]c3ncc(Cl)cc23)c1F
How it was run: as §1

[6] = compound: CCCc1cc(C)[nH]c(=O)c1CNC(=O)c1cc(-c2ccnc(N3CCN(C)CC3)c2)cc2c1cnn2C(C)C
How it was run: as §1

givinostat = compound: CCN(CC)Cc1ccc2cc(COC(=O)Nc3ccc(C(=O)NO)cc3)ccc2c1 [givinostat]
How it was run: as §1

barasertib = compound: CCN(CCCOc1ccc2c(Nc3cc(CC(=O)Nc4cccc(F)c4)[nH]n3)ncnc2c1)CCOP(=O)(O)O [barasertib]
How it was run: as §1

[7] = compound: CC[C@@H]1C(=O)N(C)c2cnc(Nc3ccc(C(=O)NC4CCN(C)CC4)cc3OC)nc2N1C1CCCC1
How it was run: as §1

volasertib = compound: CC[C@@H]1C(=O)N(C)c2cnc(Nc3ccc(C(=O)N[C@H]4CC[C@H](N5CCN(CC6CC6)CC5)CC4)cc3OC)nc2N1C(C)C [volasertib]
How it was run: as §1

[8] = compound: CC[C@H](C)N1C=C(C2=C(C=C(C=C21)C3=CN=C(C=C3)N4CCNCC4)C(=O)NCC5=C(C=C(NC5=O)C)C)C
How it was run: as §1

epoxomicin = compound: CC[C@H](C)[C@@H](C(=O)N[C@@H]([C@@H](C)O)C(=O)N[C@@H](CC(C)C)C(=O)[C@]1(CO1)C)NC(=O)[C@H]([C@@H](C)CC)N(C)C(=O)C [epoxomicin]
How it was run: as §1

[9] = compound: CCn1c(C(=O)N(C2CC2)C2CC2)cc2c3c(ncn3C)c(Nc3cc(C)n(C)n3)nc21
How it was run: as §1

[10] = compound: CCn1cc(-c2ccnc3[nH]c(-c4cccc(CN(C)C)c4)cc23)c(-c2ccc(NC(=O)N(C)C)cc2)n1
How it was run: as §1

[11] = compound: CN(C)CC(=O)Nc1ccc2[nH]c(=O)c3ccccc3c2c1
How it was run: as §1

rosiglitazone = compound: CN(CCOC1=CC=C(C=C1)C[C@H]2C(=O)NC(=O)S2)C3=CC=CC=N3 (racemic) [rosiglitazone]
How it was run: as §1

[12] = compound: CN1C2=C(C3=C1C(=O)N(N=C3)CC4=CC(=CC=C4)N)SC(=C2)S(=O)C
How it was run: as §1

[13] = compound: CN1CCC(CNc2ccc3ncc(-c4cccc(OC(F)(F)F)c4)n3n2)CC1
How it was run: as §1

Sequence of UniProt Q6ZRS2 (Q6ZRS2 whole entry, looked up): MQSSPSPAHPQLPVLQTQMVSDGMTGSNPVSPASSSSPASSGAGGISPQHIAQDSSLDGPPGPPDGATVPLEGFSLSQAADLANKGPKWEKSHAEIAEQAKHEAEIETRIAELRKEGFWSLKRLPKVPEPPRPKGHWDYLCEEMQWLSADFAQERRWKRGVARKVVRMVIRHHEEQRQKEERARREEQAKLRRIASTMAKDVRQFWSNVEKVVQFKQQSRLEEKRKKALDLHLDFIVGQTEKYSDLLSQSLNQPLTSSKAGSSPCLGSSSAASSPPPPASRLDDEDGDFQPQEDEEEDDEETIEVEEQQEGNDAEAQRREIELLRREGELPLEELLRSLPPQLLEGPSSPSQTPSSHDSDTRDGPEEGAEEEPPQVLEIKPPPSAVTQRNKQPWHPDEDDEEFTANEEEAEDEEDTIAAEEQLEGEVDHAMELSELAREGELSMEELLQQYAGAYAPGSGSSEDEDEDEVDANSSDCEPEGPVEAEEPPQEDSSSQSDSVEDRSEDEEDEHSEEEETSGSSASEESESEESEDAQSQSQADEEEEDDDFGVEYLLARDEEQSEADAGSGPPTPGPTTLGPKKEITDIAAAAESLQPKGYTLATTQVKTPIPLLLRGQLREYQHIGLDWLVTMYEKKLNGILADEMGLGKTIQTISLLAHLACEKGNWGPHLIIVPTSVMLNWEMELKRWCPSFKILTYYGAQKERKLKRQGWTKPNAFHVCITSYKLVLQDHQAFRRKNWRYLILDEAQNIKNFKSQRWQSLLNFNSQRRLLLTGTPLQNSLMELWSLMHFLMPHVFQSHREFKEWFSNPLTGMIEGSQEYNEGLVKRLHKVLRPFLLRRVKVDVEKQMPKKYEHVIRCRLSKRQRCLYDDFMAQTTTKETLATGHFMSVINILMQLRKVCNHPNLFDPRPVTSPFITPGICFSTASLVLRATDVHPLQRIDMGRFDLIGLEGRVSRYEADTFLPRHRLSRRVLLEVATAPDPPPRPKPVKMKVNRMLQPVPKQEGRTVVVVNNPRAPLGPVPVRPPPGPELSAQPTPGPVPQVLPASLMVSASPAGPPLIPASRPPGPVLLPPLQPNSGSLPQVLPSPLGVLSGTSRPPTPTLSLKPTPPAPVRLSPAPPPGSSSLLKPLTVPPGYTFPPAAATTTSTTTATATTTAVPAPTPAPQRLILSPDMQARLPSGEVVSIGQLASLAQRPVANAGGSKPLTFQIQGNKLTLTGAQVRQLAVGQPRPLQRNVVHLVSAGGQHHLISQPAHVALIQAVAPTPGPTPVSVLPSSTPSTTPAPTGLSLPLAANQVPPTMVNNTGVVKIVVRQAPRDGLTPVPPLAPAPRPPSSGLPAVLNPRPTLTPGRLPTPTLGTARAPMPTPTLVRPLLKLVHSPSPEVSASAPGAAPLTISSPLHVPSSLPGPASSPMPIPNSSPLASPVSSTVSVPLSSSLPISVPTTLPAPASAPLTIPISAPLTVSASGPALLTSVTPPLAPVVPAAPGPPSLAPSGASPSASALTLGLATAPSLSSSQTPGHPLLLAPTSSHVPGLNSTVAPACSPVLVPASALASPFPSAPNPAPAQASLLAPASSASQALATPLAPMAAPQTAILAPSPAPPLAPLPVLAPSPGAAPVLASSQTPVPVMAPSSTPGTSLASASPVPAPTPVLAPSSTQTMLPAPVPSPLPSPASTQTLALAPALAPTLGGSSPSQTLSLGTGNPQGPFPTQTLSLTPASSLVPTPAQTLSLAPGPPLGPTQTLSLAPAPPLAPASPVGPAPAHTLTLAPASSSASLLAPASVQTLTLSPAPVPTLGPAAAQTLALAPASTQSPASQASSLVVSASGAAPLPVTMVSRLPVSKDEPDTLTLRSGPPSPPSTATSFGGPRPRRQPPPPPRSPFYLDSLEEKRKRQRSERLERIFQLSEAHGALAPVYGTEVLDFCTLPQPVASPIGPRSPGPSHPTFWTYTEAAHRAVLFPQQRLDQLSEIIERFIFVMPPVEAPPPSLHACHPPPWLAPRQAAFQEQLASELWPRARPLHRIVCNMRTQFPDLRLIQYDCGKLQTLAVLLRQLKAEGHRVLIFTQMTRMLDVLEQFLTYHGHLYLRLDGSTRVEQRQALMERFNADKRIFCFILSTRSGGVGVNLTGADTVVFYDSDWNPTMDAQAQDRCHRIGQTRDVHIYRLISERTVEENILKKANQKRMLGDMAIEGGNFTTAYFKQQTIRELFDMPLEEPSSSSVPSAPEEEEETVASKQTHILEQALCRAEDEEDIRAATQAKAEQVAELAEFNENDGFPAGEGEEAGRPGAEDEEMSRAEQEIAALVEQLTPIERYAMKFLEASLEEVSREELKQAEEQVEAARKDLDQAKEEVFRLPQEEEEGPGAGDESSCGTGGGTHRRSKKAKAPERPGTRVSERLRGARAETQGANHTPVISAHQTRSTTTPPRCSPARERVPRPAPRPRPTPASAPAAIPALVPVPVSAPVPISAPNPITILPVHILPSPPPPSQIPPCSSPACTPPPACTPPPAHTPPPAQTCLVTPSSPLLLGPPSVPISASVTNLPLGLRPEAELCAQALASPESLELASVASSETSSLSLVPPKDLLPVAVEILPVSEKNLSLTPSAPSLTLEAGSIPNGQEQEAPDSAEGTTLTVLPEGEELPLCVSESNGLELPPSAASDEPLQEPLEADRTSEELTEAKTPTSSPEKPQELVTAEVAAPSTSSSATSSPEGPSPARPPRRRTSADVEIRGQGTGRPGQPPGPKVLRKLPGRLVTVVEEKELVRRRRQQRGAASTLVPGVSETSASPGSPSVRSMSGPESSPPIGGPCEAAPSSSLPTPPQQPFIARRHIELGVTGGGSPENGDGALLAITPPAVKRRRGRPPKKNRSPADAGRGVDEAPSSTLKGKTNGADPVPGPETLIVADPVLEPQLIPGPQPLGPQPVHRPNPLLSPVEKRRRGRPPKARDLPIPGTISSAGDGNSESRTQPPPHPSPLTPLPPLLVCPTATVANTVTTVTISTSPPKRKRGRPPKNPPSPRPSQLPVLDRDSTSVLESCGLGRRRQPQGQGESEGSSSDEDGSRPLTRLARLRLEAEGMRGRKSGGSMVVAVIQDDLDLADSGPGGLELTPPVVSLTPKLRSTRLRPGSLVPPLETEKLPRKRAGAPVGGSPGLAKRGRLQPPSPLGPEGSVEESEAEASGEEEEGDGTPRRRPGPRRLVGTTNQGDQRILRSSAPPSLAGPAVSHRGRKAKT
Sequence of UniProt Q15208 (Q15208 whole entry, looked up): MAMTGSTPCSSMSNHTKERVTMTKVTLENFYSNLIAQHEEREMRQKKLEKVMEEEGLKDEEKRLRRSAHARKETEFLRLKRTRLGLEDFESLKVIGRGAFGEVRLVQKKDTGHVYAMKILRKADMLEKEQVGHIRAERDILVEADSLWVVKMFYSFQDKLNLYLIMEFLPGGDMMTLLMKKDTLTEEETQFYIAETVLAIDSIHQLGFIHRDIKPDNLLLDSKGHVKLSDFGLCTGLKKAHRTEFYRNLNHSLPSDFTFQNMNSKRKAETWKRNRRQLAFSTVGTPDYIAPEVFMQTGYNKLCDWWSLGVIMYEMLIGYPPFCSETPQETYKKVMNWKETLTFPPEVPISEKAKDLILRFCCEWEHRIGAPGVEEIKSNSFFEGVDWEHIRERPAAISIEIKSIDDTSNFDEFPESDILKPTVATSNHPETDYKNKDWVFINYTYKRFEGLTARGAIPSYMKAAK
Sequence of UniProt Q6PCB7 (Q6PCB7 whole entry, looked up): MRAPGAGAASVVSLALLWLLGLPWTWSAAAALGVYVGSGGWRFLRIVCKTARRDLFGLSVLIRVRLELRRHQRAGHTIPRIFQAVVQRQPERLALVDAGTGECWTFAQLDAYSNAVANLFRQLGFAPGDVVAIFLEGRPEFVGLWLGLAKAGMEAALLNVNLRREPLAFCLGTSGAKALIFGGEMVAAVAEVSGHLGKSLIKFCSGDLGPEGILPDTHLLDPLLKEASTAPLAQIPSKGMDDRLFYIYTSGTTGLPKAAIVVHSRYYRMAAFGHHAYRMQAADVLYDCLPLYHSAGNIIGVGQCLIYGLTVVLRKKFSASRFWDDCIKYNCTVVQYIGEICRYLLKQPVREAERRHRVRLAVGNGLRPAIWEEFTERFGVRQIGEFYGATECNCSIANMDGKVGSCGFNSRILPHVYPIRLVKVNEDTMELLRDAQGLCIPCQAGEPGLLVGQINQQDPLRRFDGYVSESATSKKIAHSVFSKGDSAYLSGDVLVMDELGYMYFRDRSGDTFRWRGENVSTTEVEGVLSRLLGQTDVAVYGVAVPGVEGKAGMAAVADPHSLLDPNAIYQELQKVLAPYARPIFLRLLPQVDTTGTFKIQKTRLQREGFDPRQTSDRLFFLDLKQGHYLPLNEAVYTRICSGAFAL
Sequence of UniProt Q9NRS6 (Q9NRS6 whole entry, looked up): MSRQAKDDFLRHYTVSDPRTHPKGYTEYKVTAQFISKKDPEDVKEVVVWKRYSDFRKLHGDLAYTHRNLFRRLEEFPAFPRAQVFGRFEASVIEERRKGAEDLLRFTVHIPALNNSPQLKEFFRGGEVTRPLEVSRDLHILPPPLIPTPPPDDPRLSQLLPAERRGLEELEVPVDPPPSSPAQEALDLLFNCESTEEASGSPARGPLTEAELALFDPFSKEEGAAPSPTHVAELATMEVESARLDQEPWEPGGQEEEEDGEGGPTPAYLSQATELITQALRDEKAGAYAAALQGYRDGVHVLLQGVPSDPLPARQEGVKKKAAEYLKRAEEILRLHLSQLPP
Sequence of UniProt Q16594 (Q16594 whole entry, looked up): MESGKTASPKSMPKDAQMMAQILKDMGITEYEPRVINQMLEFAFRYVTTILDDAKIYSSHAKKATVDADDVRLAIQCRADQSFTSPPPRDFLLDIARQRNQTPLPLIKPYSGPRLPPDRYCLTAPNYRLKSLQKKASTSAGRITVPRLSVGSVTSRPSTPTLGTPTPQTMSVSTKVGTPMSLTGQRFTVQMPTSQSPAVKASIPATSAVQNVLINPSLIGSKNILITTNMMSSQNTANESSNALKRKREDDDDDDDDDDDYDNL

Row | Target | log2 fold change [1] | log2 fold change [2] | log2 fold change [3] | log2 fold change [4] | log2 fold change (Nexturastat A) | log2 fold change (vemurafenib) | log2 fold change [5] | log2 fold change [6] | log2 fold change (givinostat) | log2 fold change (barasertib) | log2 fold change [7] | log2 fold change (volasertib) | log2 fold change [8] | log2 fold change (epoxomicin) | log2 fold change [9] | log2 fold change [10] | log2 fold change [11] | log2 fold change (rosiglitazone) | log2 fold change [12] | log2 fold change [13]
1 | TAF9 (UniProt Q16594) | 0.125 | -0.007 | -0.092 | 0.018 | 0 | -0.017 | -0.097 | 0.02 | 0.019 | -0.019 | -0.028 | 0.095 | -0.029 | 0.12 | 0.025 | 0.034 | -0.021 | -0.001 | 0.061 | 0.077
2 | STK38 (UniProt Q15208) | 0.099 | -0.054 | 0.013 | 0.004 | -0.062 | 0.091 | 0.12 | 0.049 | 0.048 | 0.022 | -0.107 | -0.363 (active) | 0.106 | 0.035 | 0 | 0.003 | 0.059 | 0.05 | -0.005 | -0.068
3 | SLC27A4 (UniProt Q6P1M0) | -0.074 | -0.072 | 0.011 | -0.096 | -0.014 | -0.039 | -0.031 | -0.017 | 0.021 | 0.056 | -0.048 | -0.473 (active) | 0.03 | -0.064 | -0.014 | -0.036 | 0.04 | 0.066 | -0.051 | -0.158
4 | SNX15 (UniProt Q9NRS6) | -0.25 | -0.009 | -0.015 | -0.089 | – | -0.122 | -0.021 | 0.061 | – | 0.012 | 0.177 | -0.223 | -0.023 | – | – | -0.016 | -0.045 | -0.051 | 0.119 | 0.039
5 | SUN1 isoform 9 (UniProt O94901) | -0.164 | 0.047 | 0.029 | 0.04 | 0.11 | -0.21 | -0.005 | 0.037 | 0.078 | – | 0.13 | 0.018 | -0.065 | -0.021 | 0.027 | 0.135 | 0.002 | – | 0.037 | -0.111
6 | TERF2IP (UniProt Q9NYB0) | -0.023 | -0.012 | 0.02 | 0.013 | 0.057 | 0.184 | 0.001 | -0.017 | -0.009 | 0.021 | -0.038 | -0.205 | 0.001 | 0.081 | 0.02 | 0.01 | 0.045 | 0.016 | 0.026 | -0.039
7 | SYNE2 isoform 2 (UniProt Q8WXH0) | -0.084 | 0.014 | 0.064 | -0.131 | – | -0.04 | 0 | -0.171 | 0.43 | 0.079 | 0.039 | -0.025 | -0.145 | – | -0.181 | -0.274 | -0.044 | 0.053 | -0.021 | -0.025
8 | SLIRP (UniProt Q9GZT3) | 0.175 | 0.008 | -0.035 | 0.039 | 0.286 | 0.028 | -0.031 | 0.214 | 0.113 | 0.019 | 0.05 | 0.343 | -0.093 | 0.302 | 0.015 | 0.02 | 0.08 | 0.058 | 0.092 | 0.06
9 | SLC27A1 (UniProt Q6PCB7) | -0.186 | 0.036 | -0.046 | 0.12 | -0.061 | -0.109 | -0.008 | -0.01 | 0.049 | 0.043 | – | -0.639 (active) | 0.022 | -0.021 | -0.008 | – | 0.008 | -0.01 | -0.072 | –
10 | SLC29A3 (UniProt Q9BZD2) | 0.005 | -0.023 | 0.089 | 0 | 0.124 | -0.097 | -0.128 | 0.017 | 0.005 | -0.016 | 0.171 | 0.007 | 0.05 | -0.048 | 0.047 | – | 0.002 | -0.049 | -0.161 | –
11 | SRFBP1 (UniProt Q8NEF9) | 0.008 | -0.019 | -0.127 | -0.025 | 0.111 | – | -0.012 | -0.012 | -0.061 | -0.045 | 0.208 | 0.157 | -0.094 | -0.047 | -0.088 | 0.049 | – | 0.078 | 0.117 | 0.277
12 | STARD3 (UniProt Q14849) | 0.103 | 0.075 | -0.027 | 0.036 | -0.048 | 0.052 | -0.059 | 0 | 0.011 | 0.016 | – | 0.115 | 0.091 | -0.019 | 0.053 | 0.039 | -0.037 | 0.024 | -0.064 | -0.386 (active)
13 | SRCAP (UniProt Q6ZRS2) | -0.177 | -0.286 | 0.058 | 0.036 | – | 0.278 | 0.082 | -0.02 | -0.041 | 0.026 | 0.068 | -0.207 | -0.059 | – | 0.066 | -0.041 | 0.121 | 0.01 | -0.001 | -0.006
14 | SLC38A7 (UniProt Q9NVC3) | 0.092 | 0.009 | 0 | 0.094 | -0.04 | 0.042 | 0.012 | -0.002 | 0.008 | -0.012 | -0.283 | -0.054 | -0.023 | 0.078 | -0.018 | 0.109 | -0.123 | 0.036 | – | -0.589
15 | SLC35F6 (UniProt Q8N357) | -0.041 | -0.166 | 0.001 | – | -0.065 | -0.168 | -0.055 | -0.066 | 0.129 | 0.045 | -0.099 | -0.053 | 0.087 | 0.021 | 0.11 | – | 0.034 | 0.047 | -0.029 | –
16 | SRSF3 (UniProt P84103) | -0.019 | 0.047 | -0.208 | -0.103 | 0.124 | -0.064 | -0.173 | 0.047 | -0.029 | -0.093 | 0.198 | 0.313 | -0.075 | -0.213 | 0.028 | 0.189 | -0.139 | -0.115 | 0.18 | 0.233
17 | STAM2 (UniProt O75886) | -0.08 | -0.032 | 0.034 | 0.069 | -0.012 | 0.009 | 0.074 | -0.038 | 0.021 | 0.028 | -0.039 | -0.297 (active) | 0.063 | 0.039 | -0.007 | -0.056 | 0 | 0.022 | -0.033 | -0.128
